# Hits are enriched below; roughly 6.8% of the tested compounds scored in any of these assays.
# C diff growth – C. difficile growth inhibitors, primary screen, HTS. Clostridium difficile clinical isolate growth, OD600, 24 h; hits give low values. growth activity, negative = inhibition, % at 16 µg/mL (by protocol). 0.25% of 86,000 active;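 active = mean growth activity at or below -80% and every replicate also at or below -80%; inconclusive = mean at or below -80% but some replicate above -80%; inactive = mean growth activity above -80%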;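 note: 0% = DMSO wells and -100% = levofloxacin 16 µg/mL wells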
# T cruzi growth-1 – T. cruzi intracellular proliferation inhibitors, primary screen, cell-based, beta-gal Tulahuen parasites, NIH3T3 host, luminescence; inhibition, % at 8.34 µM; 5.9% of 77,000 active; T. cruzi beta-gal in NIH3T3, GalScreen luminescence, 90 h; AID 624255, 2012;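 active = mean inhibition above about 93%, with at least 55% of replicates each passing it, limit read from the data, passing the limit was not always enough; inconclusive = only one of those two conditions holds; inactive = neither condition holds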
# Pf Dd2 inh – P. falciparum Dd2 growth inhibitors, primary screen, SYBR Green fluorescence, single dose replicates; 72 h; hits give low values; activity change, % at 10 µM; 2.3% of 94,000 active; in the data active = activity change below about -80%; inconclusive = no clear call, values can overlap the other calls
# T cruzi growth-2 – T. cruzi intracellular proliferation inhibitors, confirmation, cell-based, NIH3T3 host, beta-gal parasite, luminescence, cherry-pick; shares compounds with T cruzi growth-1; T. cruzi beta-gal in NIH3T3, GalScreen luminescence, 90 h; inhibition, % at 8.35 µM; 72% of 5,600 active; AID 651739, 2012;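 active = mean replicate inhibition above about 95% and at least 55% of replicates individually reaching it, limit read from the data; inconclusive = only one of the two criteria is met; inactive = neither criterion is met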
# T cruzi growth-3 – inhibitors of intracellular T. cruzi replication, confirmation, NIH3T3 host cells, beta-gal parasites, cherry-pick, set 2 | shares compounds with T cruzi growth-1 | T. cruzi beta-gal in NIH3T3, GalScreen luminescence, 90 h | inhibition, % at 2.09 µM | 21% of 5,600 active | AID 651740, 2012;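 active = mean inhibition above about 95%, with at least 55% of replicates also reaching it, limit read from the data; inconclusive = meets just one of the two conditions; inactive = meets neither condition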;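 note: plate controls were neutral control median for no effect and positive control median for full effect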
# NIH3T3 tox – cytotoxicity in mouse NIH/3T3 fibroblasts, confirmation, cytotoxicity control for T. cruzi proliferation inhibitor project, cell-based, cherry-pick, single point. shares compounds with T cruzi growth-1. NIH/3T3 viability, CellTiter-Glo ATP luminescence, 90 h. cytotoxicity (signal decrease), % at 8.35 µM. 14% of 5,600 active. AID 651742, 2012;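 active = mean signal decrease across replicates above about 35% based on untreated-well scatter, with enough replicates individually passing, limit read from the data; inconclusive = no rule stated though some were filed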;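 note: 0% = median of neutral control wells and 100% = median of positive control wells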
# 3T3 cytotox 2 – NIH/3T3 fibroblast cytotoxicity, confirmation, cytotoxicity control, cell-based, cherry-pick, single point, set 2 | inhibition, % at 24.9 µM | AID 651744, 2012 | shares compounds with T cruzi growth-1 | 56% of 5,600 active | NIH/3T3 viability, CellTiter-Glo ATP luminescence, 90 h;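 active = mean loss of cell viability signal at or above a set limit, and enough replicates individually reaching it; inconclusive = meets only the mean limit or only the replicate share; inactive = meets neither condition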;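 note: 0% = median of neutral control wells and 100% = median of positive control wells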
# * = called active by the depositor; u = inconclusive; x = not tested or not shown; + = active, no number.
SMILES,C diff growth,T cruzi growth-1,Pf Dd2 inh,T cruzi growth-2,T cruzi growth-3,NIH3T3 tox,3T3 cytotox 2
CN1C(=O)[C@@H]2[C@@H](C[C@]3(COc4ccccc4)OC[C@H]2/C3=C\c2ccccc2)C1=O,1.3,x,x,x,x,x,x
C[C@H]1CN([C@@H](C)CO)S(=O)(=O)c2ccc(C3=CCCC3)cc2O[C@H]1CN(C)Cc1cncnc1,6.3,6.6,-46.0,x,x,x,x
C[C@H]1CN([C@@H](C)CO)C(=O)c2c(c3ccccc3n2C)-c2ccccc2CO[C@H]1CN(C)C(=O)Nc1ccc2c(c1)OCO2,7.9,71.7,-63.4,x,x,x,x
C[C@H]1CN([C@@H](C)CO)C(=O)c2cc(C#CC3CCCCC3)cnc2O[C@@H]1CN(C)Cc1ccncc1,x,34.9,-3.4,x,x,x,x
COc1ccc(S(=O)(=O)N(C)C[C@@H]2OCCCC[C@@H](C)Oc3ccc(NC(=O)Nc4ccccc4)cc3C(=O)N([C@H](C)CO)C[C@H]2C)cc1,-3.7,103.9*,-79.3,104.2*,62.0,-16.8,17.0
O=C(C[C@@H]1CC[C@@H]2[C@H](COC[C@@H](O)CN2Cc2ccc(Cl)cc2)O1)NCCc1ccccc1,-11.3,59.4,x,x,x,x,x
C[C@@H]1CN([C@H](C)CO)S(=O)(=O)c2ccc(C#CC3CCCC3)cc2O[C@H]1CN(C)C(=O)Cc1ccncc1,-3.1,119.8*,-69.3,101.1*,61.5,-3.6,99.0*
COc1cccc(S(=O)(=O)N2CCCCN3[C@H](CO)[C@H](c4ccc(C#CC(C)C)cc4)[C@H]3C2)c1,54.4,97.2*,-68.6,106.2*,107.5*,32.8,103.4*
O=C(NCCCN1CCOCC1)[C@@H]1[C@@H](CO)[C@@H]2Cn3c(ccc(C4=CCCC4)c3=O)[C@H]1N2,4.9,u,16.2,51.5,10.9,16.8,-4.1
COC(=O)[C@@H]1[C@@H](CO)[C@@H]2Cn3c(ccc(-c4ccccc4OC)c3=O)[C@@H]2N1CC1CCCC1,-7.9,+,x,37.7,13.3,-1.1,33.2*
COc1ccccc1CNC(=O)C[C@H]1C[C@H]2c3cc(NS(=O)(=O)c4ccc(F)cc4)ccc3O[C@H]2[C@H](CO)O1,-4.3,-68.3,-34.2,x,x,x,x
O=S(=O)(c1ccccc1F)N1CCCCN2[C@H](C1)[C@H](c1ccc(-c3cccnc3)cc1)[C@@H]2CO,-4.2,100.1*,23.9,97.8*,18.9,16.5,11.5
CC(C)CC#Cc1ccc2c(c1)O[C@@H](CN(C)C(=O)Cc1ccccc1)[C@@H](C)CN([C@@H](C)CO)S2(=O)=O,19.7,125.8*,-42.5,103.0*,69.3,-0.1,104.3*
N#C[C@@H]1[C@@H](c2ccc(C#CC3(O)CCCC3)cc2)[C@@H](CO)N1C(=O)C1CCCCC1,-8.8,97.1*,8.9,109.6*,84.1,22.8,u
CN(C)C(=O)c1ccc(-c2ccc3c(c2)[C@@H]2[C@@H](CCN2C(=O)C2CCOCC2)[C@H](CO)N3C)cc1,6.3,96.6*,-15.0,105.6*,40.4,-5.5,11.5
O=C(C[C@H]1CC[C@@H]2[C@H](COC[C@H](O)CN2C(=O)c2cccnc2)O1)Nc1ccc(-c2ccccc2)cc1,5.6,-39.3,-37.1,x,x,x,x
CNC(=O)C[C@H]1CC[C@H]2[C@@H](COc3ccc(NC(=O)c4ccc(C#N)cc4)cc3C(=O)N2C)O1,-5.8,-28.8,3.2,x,x,x,x
COc1ccc(S(=O)(=O)N2CCCCN3[C@H](C2)[C@H](c2ccc(C#CC4CC4)cc2)[C@@H]3CO)cc1,41.9,123.5*,16.1,106.2*,72.8,15.2,-10.6
C[C@@H]1CN([C@H](C)CO)S(=O)(=O)c2ccc(Br)cc2O[C@H]1CN(C)C(=O)Nc1ccc(F)cc1,1.9,12.3,13.5,x,x,x,x
C/C=C/c1cnc2c(c1)C(=O)N([C@H](C)CO)C[C@H](C)[C@H](CN(C)S(=O)(=O)c1ccc(F)cc1)O2,-1.6,-5.1,-8.7,x,x,x,x
O=C(C1CCCCC1)N1CC[C@@H]2[C@H]1c1cc(C#Cc3ccc(F)cc3)ccc1N[C@@H]2CO,2.6,105.9*,-20.9,104.1*,81.3,13.1,104.2*
C[C@@H]1CCCCO[C@@H](CN(C)Cc2ccncc2)[C@H](C)CN([C@@H](C)CO)C(=O)c2cc(NS(C)(=O)=O)ccc2O1,0.8,39.8,13.5,x,x,x,x
COCC(=O)Nc1ccc2c(c1)C(=O)N(C)[C@H]1CC[C@H](CC(=O)OC)O[C@H]1CO2,2.2,10.3,1.0,x,x,x,x
O=C(C[C@H]1C=C[C@@H](NC(=O)c2ccncc2)[C@@H](CO)O1)Nc1ccccc1,4.8,x,8.4,x,x,x,x
C[C@@H]1CN([C@H](C)CO)C(=O)c2cc(C#Cc3ccccc3)cnc2O[C@H]1CN(C)C(=O)c1ccccn1,-5.0,110.9*,-23.9,101.2*,61.8,10.5,29.9*
SMILES,C diff growth,T cruzi growth-1,Pf Dd2 inh,T cruzi growth-2,T cruzi growth-3,NIH3T3 tox,3T3 cytotox 2
O=C(Cc1ccccc1)N[C@H]1CC[C@@H](CC(=O)N2CCCCC2)O[C@@H]1CO,6.8,77.5,3.8,x,x,x,x
C[C@@H]1CN([C@@H](C)CO)S(=O)(=O)c2ccc(/C=C/c3ccccc3)cc2O[C@H]1CN(C)C(=O)Nc1cccc(F)c1,6.7,127.4*,-50.3,95.5*,97.2*,49.2*,80.2*
CO[C@H]1CN(C)C(=O)c2ccc(NC(=O)c3cc(C)on3)cc2OC[C@@H](C)N(C)C[C@H]1C,0.8,-3.1,24.1,x,x,x,x
O=C(NC1CCCC1)N1CCCCN2[C@H](CO)[C@H](c3ccc(/C=C/c4ccccc4)cc3)[C@@H]2C1,-25.6,113.7*,28.9,95.5*,100.4*,15.5,103.2*
COc1ccc2c3c([nH]c2c1)[C@@H](CO)N(C)CC31CN(C(=O)NC(C)C)C1,-4.9,x,-29.1,x,x,x,x
COC(=O)C[C@@H]1CC[C@@H]2[C@@H](COc3ccc(NC(=O)Nc4ccc(C)cc4)cc3C(=O)N2C)O1,-4.2,19.4,-2.9,x,x,x,x
C[C@H]1CN([C@@H](C)CO)C(=O)c2cc(NC(=O)Nc3ccc(C(F)(F)F)cc3)ccc2O[C@H]1CN(C)S(=O)(=O)c1cccs1,2.9,122.7*,9.2,102.5*,57.5,4.9,85.2*
O=C(c1cccnc1)N1CC(=O)N2[C@H](C1)[C@H](c1ccc(-c3ccc(F)cc3)cc1)[C@@H]2CO,2.4,x,-24.5,x,x,x,x
C[C@H](CO)N1C[C@H](C)[C@H](CN(C)CC2CCCCC2)Oc2ccc(NC(=O)CCN3CCOCC3)cc2C1=O,7.5,-37.3,2.2,x,x,x,x
